This is one part of a sample in which hits are shown more often than they occur.
HIV RNase H inh-1: HIV-1 RT RNase H inhibitors, primary screen, biochemical, fluorescence. Gag-Pol polyprotein (Human immunodeficiency virus type 1 group M subtype B (isolate …. RT-RNase H RNA/DNA duplex cleavage. inhibition, % at 10 µM. 1.9% of 65,000 active; in the data active = inhibition above about 50%
HIV RNase H inh-2: HIV-1 RT RNase H inhibitors, retest, confirmation, biochemical | shares compounds with HIV RNase H inh-1 | Recombinant RT RNase H, fluorescent RNA/DNA duplex cleavage | inhibition, % at 10 µM | 39% of 1,000 active | AID 651, 2007; in the data active = inhibition above about 48%; inconclusive = no clear call, values can overlap the other calls
* hit, by the source's call; ? = inconclusive.

SMILES	HIV RNase H inh-1	others
CCSc1ccccc1C(=O)Nc1cccnc1	20.9
COc1ccc2oc(C(=O)C3CC3)c(NC(=O)CCCN3C(=O)c4ccccc4C3=O)c2c1	25.9
CC(c1ccccc1)C1C(C#N)=C(N)OC2=C1C(=O)CC(C)(C)C2 (centres undefined)	-6.8
COc1cc(C(c2sc3nc(C)nn3c2O)N2CCc3ccccc3C2)cc(OC)c1OC (centres undefined)	23.9
CCCC(=O)Nc1ccc(N2CCN(CC)CC2)c(Cl)c1	80.8*	HIV RNase H inh-2=6.7
Clc1ccc(-c2ccc(-c3nn4c(-c5ccco5)nnc4s3)o2)cc1	98.6*	HIV RNase H inh-2=?
CC(C)C1O/C(=N/C(=O)Nc2ccc(Cl)c(Cl)c2)NC1=O (centres undefined)	-11.0
O=S(=O)(c1ccccc1)N1CCN(S(=O)(=O)c2ccccc2)C1	-8.6
CCCCN1C(=O)/C(=C2\SC(N3CCCCC3)=NC2=O)c2ccccc21	86.2*	HIV RNase H inh-2=25.0
O=C(Nc1ccc(N2CCCC2)c(Cl)c1)c1ccco1	-1.0
O=C(CCN1C(=O)COc2ccccc21)NCc1cccs1	-2.8
O=C(NC1=NCCS1)c1ccc(-c2ccc(Cl)cc2)o1	-13.0
O=S(=O)(NCCc1ccncc1)c1ccc(S(=O)(=O)N2CCCCCC2)cc1	-17.0
N/C(=N\S(=O)(=O)c1ccc(Cl)s1)c1ccccc1	-19.4
CCc1ccc(C2C(C#N)=C(N)SC(N)=C2C#N)cc1	69.9*	HIV RNase H inh-2=18.3
N#Cc1c(NC(=O)c2ccc(Cn3cc(Br)cn3)o2)sc2c1CCCCCC2	88.5*	HIV RNase H inh-2=61.5*
c1csc(-c2nn3c(Cn4nnc5ccccc54)nnc3s2)c1	-47.6
C=CCn1c(Cc2c[nH]c3ccccc23)n[nH]c1=S	53.6*	HIV RNase H inh-2=20.1
CSc1nc(N(CCO)CCO)c2sc3nc(-c4ccco4)c4c(c3c2n1)CCC4	56.4*	HIV RNase H inh-2=16.1
CC1(C)CC(=O)C(C=NCCCn2ccnc2)=C(O)C1	-8.0
C[C@H](CS)C(=O)N1CCC[C@H]1C(=O)O	0.6
c1csc(-c2nn3c(C4CCCCC4)nnc3s2)c1	-9.6
Cc1ccc(-c2nnc3sc(-c4ccncc4)nn23)cc1	-41.8
O=C(O)Cn1c(O)c(C=Nc2ccccc2)sc1=S	-2.5
O=C(NCc1ccco1)c1ccc2c(c1)C(=O)N(Cc1ccccc1)C2=O	0.5
SMILES	HIV RNase H inh-1	others
CCCSc1nnc2nc(C)cc(C)n12	-10.8
COc1ccccc1C1CC(c2ccc(Cl)cc2)Nc2ncnn21 (centres undefined)	-13.0
CCOc1ccc(C2C(C#N)=C(N)SC(N)=C2C#N)cc1OC	68.8*	HIV RNase H inh-2=4.6
O=C(NCC1COc2ccccc2O1)C1CCCN(S(=O)(=O)c2cnc[nH]2)C1 (centres undefined)	-8.7
Cc1ccnc(NC(=O)CCC(=O)N(CC(=O)NC2CCCCC2)Cc2ccc3c(c2)OCO3)c1	1.6
COc1ccc(CN2C(=O)NC3(CCCCCC3)C2=O)cc1F	-10.1
CCC1CCCCN1S(=O)(=O)c1ccc2c(c1)CCN2C(=O)C1CCC1 (centres undefined)	-7.0
N#CC1(c2nc3ccccc3[nH]2)CC1c1ccc2c(c1)OCO2 (centres undefined)	5.0
CCSc1ccccc1C(=O)Nc1cc(C)on1	-3.6
COc1ccccc1-n1c(CNC(=O)COc2ccccc2)n[nH]c1=S	-1.1
Cc1cc(C)n2c(=S)[nH]nc2n1	74.4*	HIV RNase H inh-2=66.8*
O=C(CN(Cc1ccccc1F)C(=O)Cn1nnc(-c2cccs2)n1)NCC1CCCO1 (centres undefined)	-9.9
CCC1CCCCN1S(=O)(=O)c1ccc(S(=O)(=O)N2CCN(S(=O)(=O)CC)CC2)cc1 (centres undefined)	51.2*	HIV RNase H inh-2=56.7*
C[C@@](Cc1ccc(O)c(O)c1)(NN)C(=O)O	3.3
N#C/C(Cn1c[n+](NC(=O)Nc2ccccc2)cn1)=N/O	-8.5
C=CCOc1ccc(/C(O)=C2/C(=O)C(=O)N(CCCn3ccnc3)C2c2cccs2)cc1 (centres undefined)	1.7
c1ccc(-c2nn3c(-c4ccco4)nnc3s2)nc1	-2.8
CCOc1ccc(NC(=O)CN(c2cc(C)cc(C)c2)S(=O)(=O)c2c(C)noc2C)cc1	-3.0
COc1cc(C2c3c(oc4ccccc4c3=O)C(=O)N2Cc2ccncc2)ccc1O (centres undefined)	6.4
COc1cc2c(c(OC)c1)C(c1cccc(OC)c1OC)CC(=O)N2 (centres undefined)	-43.5
CC(=O)Nc1nc2ccc(-c3nc4ccccc4o3)cc2s1	-7.4
COC(=O)c1nc2n(n1)C(c1cc(OC)ccc1OC)C(C(=O)OC1CCCCC1)=C(C)N2 (centres undefined)	-3.2
CCc1ccc(CCC(=O)Nc2sc3c(c2C#N)CCCC3)o1	43.1
COc1ccc(-c2nc(C#N)c(N3CCCCCC3)o2)cc1OC	-14.3
CC(C)(C)c1csc(NC(=O)Cn2c(=O)oc3ccccc32)n1	87.6*	HIV RNase H inh-2=21.2
SMILES	HIV RNase H inh-1	others
CCN(C(=O)CSc1nc2cc(C(=O)OC)ccc2c(=O)n1Cc1ccco1)c1cccc(C)c1	2.0
CCc1ccc(NC(=O)N(C2CCC(C)CC2)C2CCN(C(C)=O)CC2)cc1 (centres undefined)	4.4
O=C1c2oc3ccc(Cl)cc3c(=O)c2C(c2cccc(Br)c2)N1CCO (centres undefined)	5.0
CC1(C)CC(=O)C2=C(C1)OC(N)=C(C#N)C2C#Cc1ccccc1 (centres undefined)	59.7*	HIV RNase H inh-2=4.7
CCN(CC)S(=O)(=O)c1ccc(NC(=O)Cn2c(=O)oc3ccccc32)cc1	-7.1
CCCc1nnc2n1N=C(c1ccc(OC)c(OC)c1)CS2	-17.4
O=C(Nc1nnc(CCN2CCOCC2)s1)C1CCCCC1	-7.9
O=C(CSc1nnc(Nc2ccccc2)s1)NCc1ccco1	-4.6
CCOc1ccc(N2C(=O)c3cccnc3C2Nc2ccc(Cl)cc2)cc1 (centres undefined)	20.0
CC(=O)C1=C(C)NC(SCC(=O)c2ccccc2)=C(C#N)C1CC(C)C (centres undefined)	15.2
COC(=O)c1nn(-c2c(C)n(C)n(-c3ccccc3)c2=O)cc1O	0.7
O=C(CCSc1ccc(Cl)cc1)N1CCN(c2ncccn2)CC1	-13.3
Cc1cc2oc3c(c(=O)c2cc1C)C(c1cccc(Br)c1)N(Cc1ccco1)C3=O (centres undefined)	5.4
Cc1ccc(C2C(C#N)=C(N)Oc3cc4c(cc32)OCO4)cc1 (centres undefined)	-18.0
Cc1ccc2[nH]c(=O)c(CN(CCc3ccccc3)C(c3nnnn3Cc3ccco3)C(C)C)cc2c1 (centres undefined)	20.1
Cc1ccc(-c2cc(C(=O)NC3=NCCS3)c3cc(Br)ccc3n2)o1	95.0*	HIV RNase H inh-2=80.5*
O=C(Oc1ccc(-c2nnco2)cc1)N(c1ccccc1)c1ccccc1	-3.3
c1ccc(Cc2nnc3sc(-c4ccc5c(c4)OCO5)nn23)cc1	85.1*	HIV RNase H inh-2=49.3
COc1ccc(OC)c(CC(NC(C)=O)C(=O)NC2CCN(c3nc(C)cc(C)c3C#N)CC2)c1 (centres undefined)	-1.7
COC(=O)C1=C(C)OC(N)=C(C#N)C1c1ccccc1 (centres undefined)	-40.5
O=C(C1CCN(S(=O)(=O)c2cccs2)CC1)N1CCc2ccccc2C1	-14.8
CCOc1cccc(C(=O)Nc2ccccc2N2CCN(C(=O)C(C)C)CC2)c1	-16.2
Cc1cc(NC(=O)CSc2cn(C)c3ccccc23)no1	-15.3
Cc1ccc(N2C(=O)[C@@H]3C(c4ccc(F)cc4)=NO[C@@H]3C2=O)cc1	2.4

Source: PubChem BioAssay (University of Pittsburgh Molecular Library Screening Center)
